# Source: PubChem
# TDP1 cell CPT: DT40-hTDP1 cell growth loss with CPT; chicken DT40 Tdp1-/-;hTDP1 cells + 20 nM CPT, ATP luminescence, 48 h; Potency, µM (highest dose often 46.2 µM), actives largely listed as inhibitors; 420,000 compounds, 12% hits; AID 686979; further: nearly all actives have a fitted effect of over 55% in size
#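 Chicken DT40 Tdp1-/- cells stably complemented with human TDP1 were seeded at 400 cells/well in medium containing 20 nM camptothecin, exposed to pin-transferred compounds, and grown at 37 °C for at least 48 hr. Viability was read as ATP luminescence.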
# TGFb SMAD3 inh: blocks TGF-b signaling; HepG2 CAGA-GFP TGF-b/SMAD3 reporter, GFP fluorescence, 18 h; TGF-beta stimulated, 500 pg/mL final; Potency, µM (highest dose often 46.1 µM), most hits filed as inhibitors; 410,000 compounds, 1.2% hits; further: nearly all actives have a fitted effect of over 65% in size
#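 Cell-based qHTS in HEPG2 carrying a CAGA-GFP Smad reporter; compounds added before 500 pg/mL final TGF-beta, 18 h incubation at 37 degrees C, GFP fluorescence quantified per cell by imaging cytometry.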
# HT1080 IDH1KD tx: HT-1080 IDH1 knockdown cell toxicity (counter line); HT-1080 IDH1 knockdown viability, ATP luminescence, 48 h; Potency, µM (titrated, usually from 46.1 µM), actives largely listed as cytotoxic; 360,000 compounds, 2% hits
#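 Luminescent ATP read-out (CellTiter-Glo, 10 min at room temperature) after 48 h compound exposure at 37 °C gave viability of IDH1-knockdown HT-1080 cells. Activity was normalised to DMSO and cell-free wells, then fitted as concentration-response curves.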
# HT1080-NT tox: kills 2HG-producing HT-1080-NT fibrosarcoma cells; Potency, µM (top dose mostly 46.1 µM), actives largely listed as cytotoxic; HT-1080-NT fibrosarcoma viability, CellTiter-Glo ATP luminescence, 48 h; 360,000 compounds, 1.6% hits;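 further: NT is the 2HG producing partner of a matched IDH1 knockdown line; nearly all actives have a fitted effect of over 55% in size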
#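 Read-out is CellTiter-Glo luminescence after 10 minutes at room temperature, following 48 hours' compound treatment of HT-1080-NT cells (750 cells/well, RPMI, 5% FBS, 37 degrees C).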
# DT40 TDP1 no CPT: qHTS for Inhibitors of human tyrosyl-DNA phosphodiesterase 1 (TDP1): qHTS in cells in absence of CPT; Potency, µM (top dose mostly 46.2 µM), hits mostly inhibitors; AID 686978, 2013; 420,000 compounds, 15% hits; DT40 Tdp1-/- hTDP1 cells, no CPT, ATP luminescence, 48 h; further: nearly all actives have a fitted effect of over 55% in size
#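 A cellular qHTS used chicken DT40 cells lacking endogenous Tdp1 but carrying stably transfected human TDP1. Compounds were applied without camptothecin, and cell growth kinetics were judged by ATP-dependent luminescence after ≥48 hr.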
# HepG2 viability: counter-screen for TGF-b inhibitors: cytotoxicity in HepG2 cells. Potency, µM (doses to about 46.1 µM), actives largely listed as cytotoxic. 410,000 compounds, 0.76% hits. HepG2 CAGA-GFP viability, ATP luminescence, 18 h
#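 HepG2 CAGA-GFP cells (1000/well, DMEM with 1% FBS) received compound, then TGF-beta at 500 pg/mL final, and were incubated 18 hours at 37 degrees C. Viability was read by CellTiter-Glo luminescence. Media-only wells were set as complete cell-killing and DMSO as no toxicity.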
# Numbers stand for hits; i = inactive; ? = inconclusive; nt = no result shown; [ ] = another dose, or the depositor's remark. Only some compounds are listed: those with a hit (about 17% of all), similar ones and a draw of the others. The call rests on the fitted dose curve; in most records, active means well fitted curve in the direction sought with a large enough effect; inconclusive means small, poorly fitted or top-dose-only effect, or another doubt; inactive means no such curve, though single readings can be large; an effect the other way counts as inactive or inconclusive.
SMILES,TDP1 cell CPT,TGFb SMAD3 inh,HT1080 IDH1KD tx,HT1080-NT tox,DT40 TDP1 no CPT,HepG2 viability
CCn1c2ccccc2c2cc(CN3CCN(Cc4cc(OC)ccc4O)CC3)ccc21,26µM,?,?,?,?,i
CCCCN(C(=O)C1=NN(c2ccccc2)C(=O)CC1)c1c(N)n(CC(C)C)c(=O)[nH]c1=O,i,i,i,i,i,i
Cc1cccc(-n2c(O)c(C=NCc3ccccn3)c3ccccc3c2=O)c1,18µM,i,i,i,?,i
COc1ccc(-c2c(-c3ccc(OCC(=O)NN)cc3O)n[nH]c2C)cc1,i,i,i,i,?,i
CC(=O)c1cccc(OCC(=O)Nc2cccc(C(=O)Nc3c(C)n(C)n(-c4ccccc4)c3=O)c2)c1,13µM,i,i,i,?,i
CCC(c1nnnn1-c1ccc2c(c1)OCCO2)N1CCN(C)CC1 (centres undefined),i,nt,i,i,i,nt
Cc1cccc(NNC(=O)C2CCC2)c1,i,i,7.3µM,7.3µM,i,i
O=C(Cn1nnc(-c2cccc(C(F)(F)F)c2)n1)NCc1ccc(F)cc1,i,i,nt,nt,i,i
Cc1ccc(C)c(CN2CCC(CNC(=O)C(CC(C)C)N3Cc4ccccc4C3=O)CC2)c1 (centres undefined),?,?,nt,nt,12µM,i
COc1ccc(-n2c(-c3ccccc3)c[n+]3c2CCC3)cc1,2.1µM,i,i,?,2.3µM,i
Cn1c(=O)c([N+](=O)[O-])c(-n2cnc3ccccc32)c2ccccc21,?,13µM,?,?,21µM,i
Cc1ccccc1OCC(=O)Nc1ccc(C(=O)OCc2cc(=O)n3c(C)csc3n2)cc1,i,i,nt,nt,i,i
Cn1c(=O)c2c(nc(NCCNC(=O)c3ccco3)n2Cc2ccccc2)n(C)c1=O,?,i,i,i,?,i
Cc1ccc(C(c2nc3ccccc3[nH]2)n2c(-c3ccccc3)nc3ccccc32)cc1 (centres undefined),?,20µM,?,i,?,i
Cc1cccc(C)c1NC(=O)Nc1cccs1,18µM,i,i,i,18µM,i
CC(=O)C[n+]1cccc2cc(Cl)ccc21,i,i,nt,nt,i,i
CC1C(=O)N(Cc2cn(CCC3OCCCO3)nn2)CCS(=O)(=O)N1Cc1ccc(-c2ccc(Cl)c(Cl)c2)cc1 (centres undefined),4.1µM,?,21µM,?,3.7µM,i
O=C(COC(=O)c1ccc(S(=O)(=O)C(F)F)cc1)Nc1cccnc1Cl,i,i,i,i,i,i
COCCCNC(=O)/C(C#N)=C/c1cccc(NC(=O)c2ccccc2Cl)c1,2.59µM,?,14.6µM,?,2.59µM,i
CCOc1ccc(C2NC(=O)CCC2[N+](=O)[O-])cc1 (centres undefined),i,i,i,i,i,i
S=c1[nH]nc(C2CCCCC2)n1/N=C/C=C/c1ccccc1,25.9µM,?,i,i,?,i
COc1ccc(NS(=O)(=O)c2cc(C(=O)N3CCC3)ccc2C)cc1,i,i,i,i,i,i
CCOc1ccc(-c2cc(CCCC(=O)NCc3cccnc3)no2)cc1,23µM,i,i,i,21µM,i
C/C(=N\Nc1nc(N2CCCCCC2)nc(N2CCCCCC2)n1)c1ccccc1,?,i,i,i,?,i
COc1ccccc1NS(=O)(=O)c1cccc(-n2c(O)c(C=Nc3ccccc3C(=O)O)c3ccccc3c2=O)c1,?,?,?,?,13µM,i
SMILES,TDP1 cell CPT,TGFb SMAD3 inh,HT1080 IDH1KD tx,HT1080-NT tox,DT40 TDP1 no CPT,HepG2 viability
CC(C)c1ccc(NC(=O)CCn2c(=O)c3cccn3c3ccccc32)cc1,21µM,i,nt,nt,15µM,i
CCc1nc(C)cn1S(=O)(=O)c1ccc(Cl)c(Cl)c1Cl,18.4µM,?,i,i,20.6µM,i
COc1ccc(S(=O)(=O)N2CCOCC2)cc1NC(=O)c1cc2ccccc2o1,?,i,i,i,13µM,i
CCC1=Nc2cc(C(=O)NCCCOC)ccc2Sc2ccc(Br)cc21,1.3µM,?,nt,nt,1.3µM,i
COc1ccc(NC(=O)c2sc3nc4c(cc3c2N)CN(Cc2ccccc2)CC4)cc1,i,i,nt,nt,i,i
c1ccc(C(c2ccccc2)c2noc(CN3CCN(C4CCCC4)CC3)n2)cc1,?,i,i,i,20.6µM,i
Cc1ccc(S(=O)(=O)N(CC(=O)N=Nc2c(O)[nH]c3ccccc23)c2ccc(C)c(C)c2)cc1,18.4µM,i,?,?,20.6µM,i
CCCn1nc(C(=O)N2CCN(c3ccccn3)CC2)c2ccccc2c1=O,i,i,i,i,?,i
Nc1nc2ccccc2[nH]1,i,i,i,i,i,i
